For 18 molecules, Inhibition results are on record in ChEMBL document CHEMBL4296182, “CO-ADD screening of NIH NCI Diversity Set V”.

In the experiment the test system is Staphylococcus aureus. As to the kind of experiment: Antibacterial activity against Staphylococcus aureus MRSA ATCC 43300 (CO-ADD:GP_020); MIC in CAMBH media using NBS plates, by Resazurin F(560/590). In kind it is functional. Particulars: Concentration 20 uM, ASSAY_TEST Inhibition of Bacterial Growth, detection method Resazurin, Fluorescence (ex560/em590), MEDIA CAMHB, plate type 384well, CORNING #3640, time 18 hr. In general terms: Alamar Blue is a resazurin reagent that responds to reducing activity.
A word on the Inhibition: it is the relative decrease from the control value, in per cent. Turning to `CC(=O)OCc1cc(-c2nc3ccccc3nc2O)nn1-c1ccc(Cl)cc1`, the Inhibition was 8.25%.

On to `Cc1n[nH]c2nc(N)nn2c1=O`, for which the Inhibition is recorded as -4.36%.

Consider `Cc1ccc(/N=N/c2c(O)c3ccccc3[nH]c2=O)c(S(=O)(=O)N(C)C)c1`, for which the Inhibition came out at 12.78%.

Regarding `Cc1ccc(/N=N\c2c(O)ccc3[nH]nnc23)cc1`, the Inhibition was -9.42%.

Turning to `O=C(O)c1ccccc1-c1ccccc1C(=O)Nc1ccc2c(c1)nc(O)c1ccccc12`, the Inhibition was 7.3%.

Take `CC(C)NC(=O)Nc1cccc(Cl)c1`: the Inhibition is listed as 12.4%.

On to `COC1OCC(O)C(NC(=O)N(C)N=O)C1O` (stereo not drawn), for which the Inhibition is reported as -1.39%.

Regarding `CCOC(CNCc1cc(C)c2[nH]c3ccccc3c2c1C)OCC`, the Inhibition is given as 11.65%.

Turning to `O=C(c1ccc(O)cc1)c1ccc(C(=O)c2ccc(O)cc2)cc1`, the Inhibition was 20.54%.

`CCN(CC)Cc1cc2[nH]c3c4ccc(Cl)cc4ncc3c2cc1OC`: the Inhibition was found to be 9.09%.

In the case of `OC(COc1cccc2ccccc12)CN1CCN(c2ccccc2Cl)CC1` (stereo not drawn), the Inhibition is recorded as -4.97%.

For `CC(=O)OCCN1c2ccccc2Sc2cnccc21`, the Inhibition is reported as -12.23%.

For `Cc1ccc(C2C=CC(C#N)=CN2Cc2ccccc2)cc1` (stereo not drawn), the Inhibition is 18.9%.

With `c1ccc(-c2nc[nH]c2-c2ccccc2)cc1`, the Inhibition turned out to be 15.79%.

`COc1cccc2c1C(CO)N1C(C#N)C3CC(C(=O)O)C(C1C2)N3C` (stereo not drawn): the Inhibition is reported as 14.9%.

In the case of `CC(=O)Nc1ccc(S(=O)(=O)N/N=c2/sc3ccccc3n2C)cc1N`, the Inhibition amounted to 12.5%.

As for `COc1cc(-c2ccc(NC(=O)NC3CC3)c(OC)c2)ccc1NC(=O)NC1CC1`, the Inhibition is on record as 15.12%.

In the case of `CCCc1cc(=O)oc2c3c(c4c(c12)OC(C)(C)C=C4)OC(C)[C@H](C)[C@@H]3O` (stereo partly drawn), the Inhibition was 12.64%.
